Cycloheximide cs: counter-screen hit for Shiga toxin inhibitors, cycloheximide. 300,000 compounds, 12% hits. AID 2314. cell reporter, cycloheximide protein synthesis inhibition counterscreen. max response, %; in the data active = max response mostly above about 13%, no sharp cut-off; inactive = mostly below about 14%; also: read at 38.3 µM for the half of the compounds with a filed dose; 0% is about no effect
Shiga toxin inh: blocks Shiga toxin action in Vero cells; AID 2315; Vero cells, Shiga toxin protein synthesis inhibition reporter; inhibition, % at 38.7 µM; 290,000 compounds, 9.2% hits; in the data active = inhibition mostly above about 28%, no sharp cut-off; inactive = mostly below about 43%; also: 0% is about no effect
FMDV antiviral: antivirals against foot and mouth disease virus | FMDV antiviral cell-based qHTS | Potency, µM (top dose mostly 57.9 µM), for inactives: at the highest dose activity change, negative = inhibition, actives largely listed as inhibitors | 410,000 compounds, 1.2% hits | AID 1159524; calls by dose curve; tested in HEK293T cells; also: read-out not given here; potency is read from the fitted curve at half-maximal effect; % is scaled to controls: 0 for no effect and ±100 for the full control effect; nearly all actives have a fitted effect of over 45% in size
Sm TGR block: blocks Schistosoma mansoni thioredoxin glutathione reductase. Q962Y6. purified TGR, DTNB reduction, TNB absorbance 405 nm. Potency, µM (titrated, usually from 114 µM), inactives show at the highest dose activity change, negative = inhibition, hits mostly inhibitors. 360,000 compounds, 3% hits. AID 485364; active = well fitted inhibition curve with a large enough effect; inconclusive = small, poorly fitted or top-dose-only effect; inactive = no such curve, though single readings can be large or run the other way; also: potency is read from the fitted curve at half-maximal effect; % is scaled to controls: 0 for no effect and ±100 for the full control effect; nearly all actives have a fitted effect of over 60% in size
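First, TGR (20 nM dispensed) and NADPH were mixed with compound. Second, a 15 min room-temperature incubation followed. Third, further NADPH and then DTNB were added to start the reaction. Finally, TNB absorbance was monitored kinetically.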
Active calls of the source: *; ? = inconclusive; / = no result given; + = active, no number; [ ] = dose if it differs, or a comment. Compounds with a hit are over-represented: about 12% of the library has one in this group of screens.

SMILES | Cycloheximide cs | Shiga toxin inh | FMDV antiviral | Sm TGR block
C/C(=N\Nc1nc(N)cc(Cl)n1)c1cccc(N)c1 | 52* | 39* | 10% | -3%
CCOC(=O)c1c(C)sc(-c2c(-c3ccc4c(c3)OCCO4)[nH]c3c2c(=O)[nH]c(=O)n3C)c1O | / | / | 2% | -3%
COc1ccc(CN2CCOc3ccc(C(O)c4cccnc4)cc3C2)cc1O (stereo not given) | / | / | -19% | /
O=C(Nc1ccc2oc(-c3ccccc3F)nc2c1)c1ncn[nH]1 | 52* | 80* | 47% | -7%
Cc1noc(C)c1-c1cc(NC2CC2)ncn1 | / | / | -12% | /
CCOC(=O)Cn1c(=O)cc(-c2ccccc2)c2c(C)nn(C)c21 | / | / | -8% | 6%
COc1ccc(OC)c(NC(=O)c2cnn(-c3ccc(C)cc3)c2C2CCNCC2)c1 | / | / | -2% | 5%
COc1ccc(NC(=O)CC2Oc3ccc(C)cc3NC2=O)cc1Cl (stereo not given) | / | / | -3% | -1%
Cc1cc(C)cc(N=c2c([N+](=O)[O-])nn(-c3cccc(Cl)c3)n2O)c1 | -4 | -8 | ? | -25%
Cc1ccc(NC(=O)Cn2c(C)cc(C)c(C#N)c2=O)cc1F | / | / | -12% | 3%
CN(C)/[N+]([O-])=N/Oc1cc(ON=[N+]([O-])N2CCN(c3ncccn3)CC2)c([N+](=O)[O-])cc1[N+](=O)[O-] | 9 | -3 | / | /
COCCOC(=O)c1[nH]c2c(c1C)C(=O)CC(c1ccc(N(C)C)cc1)C2 (stereo not given) | 14* | 14 | -21% | -17%
O=C(Nc1ccc(Cl)cn1)c1cc2ccccc2o1 | 66* | 105* | -28% | 1%
Cc1sc2ncnc(N(C)C3CCCCC3)c2c1C | 11 | 45* | -23% | -6%
CCOc1ccc(N2Nc3n[nH]c(N)c3N2)cc1 | 25* | 50* | 27% | -15%
O=C(c1cc2c(s1)-c1ccccc1OC2)N1CCC2(CC1)OCCO2 | 40* | 39* | 48% | -8%
Cc1ccc(C(=O)Nc2ccc3c(c2)OCCO3)cc1 | 15 | 47* | ? | 9%
CCOC(=O)c1cc(S(=O)(=O)Nc2c(C)cc(C)cc2C)[nH]n1 | / | / | -2% | 1%
O=C(NCC1CCCO1)c1cccc(Oc2ccccc2)c1 (stereo not given) | 33* | 53* | 4% | -1%
O=C(NCc1ccco1)c1ccc(Cl)c(S(=O)(=O)N2CCc3ccccc32)c1 | 17* | 12 | ? | -1%
Cc1cccn2cc(-c3ccc(F)cc3)nc12 | 39* | 71* | -25% | 4%
Cn1c(SCC(=O)N/N=C/c2ccc([N+](=O)[O-])s2)nnc1-c1ccc(Cl)cc1 | 10* | -11 | ? | ?
COC(=O)c1ccccc1NC(=O)CSc1nnc(-c2ccc(C)cc2)o1 | 33* | 55* | / | -2%
O=C(NC1CC1)C1CC(=O)N(c2cccc(Cl)c2)C1 (stereo not given) | 3 | -9 | -6% | 7.1µM*
Cc1ccc2nc(SC(C)C(=O)N3CCCCC3)[nH]c2c1 (stereo not given) | 35* | 105 | 37% | -18%
SMILES | Cycloheximide cs | Shiga toxin inh | FMDV antiviral | Sm TGR block
CC(C)CCCC(C)C1CCC2C3CC(=O)[C@H]4CC(O)CC[C@]4(C)C3CC[C@@]12C (stereo not given in full) | / | / | 1% | /
CCOC(=O)c1sc(=N)n(-c2ccc(OC)cc2)c1C | 28* | 102 | 34% | 3%
Cc1c(C(=O)NNC(=S)Nc2cccc(Cl)c2)nnn1-c1ccccc1 | 57* | + | 28% | 2%
O=C(NCC1CCCO1)c1ccc(N2CCCCC2)nc1 (stereo not given) | 28* | 40* | 71% | -9%
COc1cccc(NC(=O)N(Cc2c[nH]c3ccccc23)C2CCCCCC2)c1 | / | / | -2% | -3%
CCN(CC)CCCNC(=O)C1CCN(S(C)(=O)=O)CC1 | / | / | -6% | 0%
CCCCN1CCC[C@@H]1CNC(=O)c1cc(C#N)c2ccccc2c1OC | / | / | 11% | /
COc1cc(NC(=O)CN2C(=O)CCc3cc(Br)ccc32)cc(OC)c1OC | / | / | -14% | -1%
CCN1/C(=C\C=C\C2=[N+](CC)c3ccccc3C2(C)C)C(C)(C)c2ccccc21 | -6 | -25 | 35µM* | -9%
CC(/C=C/c1ccccc1)=N\Nc1ccccc1[N+](=O)[O-] | 32* | 89* | 21% | -9%
CNC(=O)C1CCC(Cn2c(=O)c3sccc3n(CC(=O)N3CCCC3)c2=O)CC1 (stereo not given) | / | / | -1% | -8%
CCC(=O)Nc1ccc(CC)cc1-c1nc2ccccc2n(CC(=O)Nc2cccc(OC)c2)c1=O | / | / | -23% | 0%
CCOC(=O)c1sc(/S(C)=N\S(=O)(=O)c2cccc(Cl)c2)c2c1CCC=C2 (stereo not given) | 1 | -10 | -7% | 2.8µM*
COc1ccc2nc(NNC(=O)c3cc(=O)c4ccccc4o3)sc2c1 | 43* | 66* | 23% | -4%
Cc1cccc(-c2nc3c4ccccc4nc(NCc4ccccc4Cl)n3n2)c1 | / | / | 26% | 24%
CCOc1cc(C(=O)O/N=C(\N)c2ccccn2)cc(OCC)c1OCC | 53* | 54* | -7% | -2%
O=C(CCS(=O)(=O)c1ccccc1)N(CCCN1CCOCC1)c1nc2ccc(F)cc2s1 | / | / | 1% | 13µM*
O=C(Cc1cccs1)Nc1nc(-c2ccccc2)cs1 | 10 | 29 | ? | 7%
COc1ccc(-n2cc(-c3ccccc3)nc2SC)cc1 | 47* | 65* | 60% | 2%
CN(CCN1CCOCC1)Cc1nc(-c2ccccc2)no1 | 12* | 14 | 6% | -30%[57.1 µM]
O=C(CSc1ccc(F)cc1)Nc1ccc(N2CCOCC2)c(Cl)c1 | 20 | 26 | 2% | -2%
CC(C)(C)NC(=S)NNC(=O)c1cccc(Br)c1 | 40* | 74* | 22% | 16%
O=C1CC(NNc2ccccc2)C(=O)N1c1ccccc1 (stereo not given) | 7 | 27 | 11% | -4%
COc1ccccc1NC(=O)C(=O)NCC(c1cccnc1)N1CCc2ccccc2C1 (stereo not given) | / | / | -25% | 0%
C/C(=N\NC(=O)c1ccc(N)cc1)C1CC1 | 40* | 39* | -10% | -1%
SMILES | Cycloheximide cs | Shiga toxin inh | FMDV antiviral | Sm TGR block
COCCNC(=S)Nc1ccccn1 | -2 | 6 | 14% | /
C=C[C@@H]1CN2CCC1C[C@@H]2C(O)c1ccnc2ccc(OC)cc12 (stereo not given in full) | -6 | -8 | / | /
Oc1ccc(Cl)cc1C1=NNC(c2cccs2)C1 (stereo not given) | 43* | 141* | 10% | 18µM*
COCCCN1C(=O)C2C(C(=O)Nc3cc(C)cc(C)c3)C3C=CC2(O3)C1C(=O)NC1CCCCC1 (stereo not given) | -7 | -1 | 0% | 40µM*
COc1ccc(N2CCN(C(c3ccc(F)cc3)c3sc4nc(-c5ccco5)nn4c3O)CC2)cc1 (stereo not given) | / | / | 12% | 9%
Cc1cc(N2CCOCC2)nc2ccc(NC(=O)C3CCCCC3)cc12 | / | / | 12% | /
CCN1C(=O)c2cccc3c(NC(=O)c4ccccc4)ccc1c23 | -3 | -5 | ? | -7%
O=C(Cn1c(=O)n(-c2ccc(F)c(Cl)c2)c(=O)c2sc3ccccc3c21)NC1CCCC1 | / | / | 0% | 7%
COc1ccc(CCNC(=O)CCc2c(C)nc3c(c(C)nn3-c3ccc(C)cc3)c2C)c(OC)c1 | / | / | -19% | -10%
COc1ccccc1-c1ccc(C(=O)NCCN2CCOCC2)c(N2CCN(c3ccccc3F)CC2)n1 | / | / | 2% | /
COc1cccc(CN2CC(C(=O)N3CCOCC3)CCC2=O)c1 (stereo not given) | 46* | 66* | 23% | 9%
CCCCCOc1ccc(Cl)cc1CN1CCOCC1 | 24* | 47 | -16% | -23%
O=C(CSc1nc2ccc(Nc3nc(N4CCOCC4)nc(N4CCOCC4)n3)cc2s1)Nc1ccccc1Cl | 10 | 13 | -18% | 1%

Source: PubChem (National Center for Advancing Translational Sciences (NCATS))
